Screening results from PubChem.
tim10-1 inh – growth inhibitors of tim10-1 mutant yeast, primary screen, luminescence, uHTS; S. cerevisiae tim10-1 ts strain growth, BacTiter-Glo, 24 h; inhibition, % at 20 µM; 2.2% of 330,000 active; AID 463190, 2010;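 active = inhibition of at least 40%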;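 note: mutant grown at 25 °C; 0% = DMSO wells with yeast and 100% = wells holding no yeast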
NLRP3 yeast inh – NALP3 inflammasome inhibitors in reconstituted yeast, primary screen, luminescence, uHTS; AID 2825, 2010; Yeast reconstituted NLRP3/ASC/caspase-1, beta-gal luminescence, 24 h; inhibition, % at 10 µM; 0.39% of 330,000 active;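 active = inhibition of 50% or more; inactive = inhibition below 50%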;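 note: plate controls were induced DMSO wells for no effect and uninduced yeast grown without galactose for full effect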
tim23-1 inh – growth inhibitors of tim23-1 mutant yeast, primary screen, luminescence, uHTS; S. cerevisiae tim23-1 growth, BacTiter-Glo luminescence, 24 h; inhibition, % at 20 µM; 1.3% of 330,000 active;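 active = growth inhibition of the mutant yeast at or above 50%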;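 note: temperature-sensitive mutant grown at 25 °C; plate controls were DMSO-treated mutant yeast for no effect and medium wells lacking yeast for full effect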
SKKanGAS inh – S. pyogenes SKKanGAS growth inhibitors in kanamycin, primary screen, streptokinase expression inhibitor project, SKKanGAS strain, BacTiter-Glo luminescence; inhibition, % at 7.5 µM; 6 h; 1.3% of 300,000 active; AID 1662, 2009;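 active = mean replicate score, as percent of positive control median, at least 50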;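 note: strain carries kanamycin resistance gene driven by streptokinase promoter and grows in 40 µg/ml kanamycin; loss of luminescence reflects streptokinase promoter inhibition or plain growth inhibition; 0% = median of DMSO wells and 100% = positive control at its reference dose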
TIM10 inh – growth inhibitors of isogenic TIM10 control yeast, primary screen, counter-screen for tim10-1 yeast inhibitor project, luminescence, uHTS | S. cerevisiae TIM10 strain growth, BacTiter-Glo luminescence, 24 h | inhibition, % at 10 µM | 1.4% of 330,000 active;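 active = inhibition of 40% or more at the single tested concentration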;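 note: wild-type TIM10 isogenic control strain grown at permissive 25 °C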
TIM10 conf – growth inhibitors of wild-type TIM10 yeast, confirmation, counter-screen for tim10-1 synthetic lethality project, single concentration, luminescence, S. cerevisiae; shares compounds with TIM10 inh; S. cerevisiae tim10 strain growth, BacTiter-Glo luminescence, 24 h; inhibition, % at 10 µM; 63% of 4,600 active;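 active = inhibition of yeast growth at or above a set limit in either of two replicates at 10 µM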;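 note: this counterscreen used the strain with wild-type TIM10; 0% = yeast with DMSO and 100% = medium wells lacking yeast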
An asterisk follows results filed as active. In the library only some 4.6% were active in any assay of this set; here they are far more common.

How did COc1ccccc1C(=O)COC(=O)CNS(=O)(=O)c1ccc(C)c(C)c1 do in these assays?
tim10-1 inh: 22; NLRP3 yeast inh: 6; tim23-1 inh: 24; SKKanGAS inh: -3; TIM10 inh: -1

How did O=C1NC(=S)S/C1=C\c1coc2ccccc2c1=O do in these assays?
tim10-1 inh: 13; NLRP3 yeast inh: 4; tim23-1 inh: 28; SKKanGAS inh: 3; TIM10 inh: 44*; TIM10 conf: 25

Results for Cc1ccsc1C=C1C(=O)c2ccccc2C1=O ?
tim10-1 inh: 38; NLRP3 yeast inh: -29; tim23-1 inh: 42; SKKanGAS inh: 0; TIM10 inh: 18

How did S=c1[nH]c(-c2ccccc2)cn1-c1ccccc1 do in these assays?
tim10-1 inh: 36; NLRP3 yeast inh: 32; tim23-1 inh: 46; SKKanGAS inh: -5; TIM10 inh: 46*; TIM10 conf: 49*

Results for CCC(C(=O)Nc1cccc(C(F)(F)F)c1)c1ccccc1 (centres undefined) ?
tim10-1 inh: 39; NLRP3 yeast inh: -5; tim23-1 inh: 29; SKKanGAS inh: 1; TIM10 inh: 40*; TIM10 conf: 47*

What do the screens show for `CN1CCN(C(=S)NC(=O)/C=C/c2cccs2)CC1`?
tim10-1 inh: 8; NLRP3 yeast inh: 25; tim23-1 inh: 13; SKKanGAS inh: -3; TIM10 inh: -18

Results for CCN1C[C@@H]2[C@@H]3C(=O)N(Cc4ccccc4)C(=O)[C@@H]3[C@](Cc3ccccc3)(C(=O)OC)N2C1=NC ?
tim10-1 inh: -3; tim23-1 inh: 20; TIM10 inh: -9

Results for COc1ccc(-c2cc(N3CCCC3)n3ncnc3n2)cc1 ?
tim10-1 inh: 29; NLRP3 yeast inh: 11; tim23-1 inh: 31; SKKanGAS inh: 2; TIM10 inh: 19

What do the screens show for `CC(=O)C1=C(C)Nc2ncnn2C1c1ccccc1F` (centres undefined)?
tim10-1 inh: 2; NLRP3 yeast inh: -1; tim23-1 inh: 1; SKKanGAS inh: 2; TIM10 inh: 97*; TIM10 conf: 8

What do the screens show for `Cc1cc(C)nc(Sc2ccc(C=O)cc2[N+](=O)[O-])n1`?
tim10-1 inh: 19; NLRP3 yeast inh: 1; tim23-1 inh: 15; SKKanGAS inh: -9; TIM10 inh: 11

How did COc1cc(/C=N/NC(=O)c2ccc(F)cc2)ccc1OC(=O)c1ccco1 do in these assays?
tim10-1 inh: 2; NLRP3 yeast inh: 5; tim23-1 inh: 9; SKKanGAS inh: -5; TIM10 inh: 17

How did CC(C)(C)c1ccc(-c2nc(N)nc(N)n2)cc1 do in these assays?
tim10-1 inh: 8; NLRP3 yeast inh: 19; tim23-1 inh: 11; SKKanGAS inh: -3; TIM10 inh: 16

Results for COc1ccc2[nH]c3c(c2c1)CCNC3c1ccc([N+](=O)[O-])o1 (centres undefined) ?
tim10-1 inh: -43; NLRP3 yeast inh: 15; tim23-1 inh: 12; SKKanGAS inh: 4; TIM10 inh: 41*; TIM10 conf: 54*

What do the screens show for `Cc1cccc(-n2c(-c3csc(C)c3C)n[nH]c2=S)c1`?
tim10-1 inh: 39; NLRP3 yeast inh: 27; tim23-1 inh: 28; SKKanGAS inh: -8; TIM10 inh: 44*; TIM10 conf: -20

How did CC(C)CCCC(C)NC(=O)c1cc(S(=O)(=O)N2CCCCC2)ccc1N1CCOCC1 (centres undefined) do in these assays?
tim10-1 inh: 9; NLRP3 yeast inh: 8; tim23-1 inh: 20; TIM10 inh: -3

What do the screens show for `CC(C)Cc1csc(NC(=O)c2ccccc2Cl)c1C(=O)O`?
tim10-1 inh: 12; NLRP3 yeast inh: -15; tim23-1 inh: 10; SKKanGAS inh: 31; TIM10 inh: 6

How did CCC[C@H]1NC(=O)[C@H](C)N(C)C(=O)C(C)(C)C(=O)C(C)NC(=O)[C@H](Cc2ccc(OC)cc2)N(C)C(=O)[C@H](C(C)C)N(C)C(=O)CNC(=O)[C@H](CC(C)C)N(C)C(=O)CNC(=O)[C@H]([C@@H](C)CC)OC(=O)[C@H]1C (some centres undefined) do in these assays?
tim10-1 inh: 19; NLRP3 yeast inh: 6; tim23-1 inh: 16; TIM10 inh: 7

What do the screens show for `Cc1ccc(C(=O)NC(=S)Nc2ccccc2N2CCCC2)cc1[N+](=O)[O-]`?
tim10-1 inh: 32; NLRP3 yeast inh: 13; tim23-1 inh: 44; SKKanGAS inh: 4; TIM10 inh: 43*; TIM10 conf: -39

Results for Cc1ccc2c(c1)-n1c(nc3ccc(C)cc3c1=O)C(Cc1ccc(O)cc1)NC2=O (centres undefined) ?
tim10-1 inh: 0; NLRP3 yeast inh: 13; tim23-1 inh: -3; TIM10 inh: 7

How did CC(=O)Nc1cccc(NC(=O)CSc2nc(=O)n(Cc3ccccn3)c3c2CCC3)c1 do in these assays?
tim10-1 inh: 8; NLRP3 yeast inh: 12; tim23-1 inh: 8; SKKanGAS inh: -6; TIM10 inh: 97*; TIM10 conf: 4

Results for Cc1nnc(SCC(=O)NC2CCCCC2)[nH]c1=O ?
tim10-1 inh: 7; NLRP3 yeast inh: 1; tim23-1 inh: 14; SKKanGAS inh: -11; TIM10 inh: -7

Results for Cc1csc2nc(O)c(C(=O)NCC3CCCO3)c(=O)n12 (centres undefined) ?
tim10-1 inh: 12; NLRP3 yeast inh: 41; tim23-1 inh: 30; SKKanGAS inh: -2; TIM10 inh: 2

What do the screens show for `O=C1CC(c2ccco2)CC(O)=C1C=Nc1ccccc1-c1ccccc1` (centres undefined)?
tim10-1 inh: 38; NLRP3 yeast inh: 1; tim23-1 inh: 32; SKKanGAS inh: -5; TIM10 inh: 41*; TIM10 conf: 25

Results for CCn1nc(C)cc1-c1nnc(SCC(=O)Nc2ccccc2)n1CCCOC ?
tim10-1 inh: 3; NLRP3 yeast inh: -7; tim23-1 inh: -13; SKKanGAS inh: -2; TIM10 inh: -2

What do the screens show for `C=CCNC(=S)N/N=C/c1ccc(-c2ccc(OC)cc2)o1`?
tim10-1 inh: 15; NLRP3 yeast inh: 12; tim23-1 inh: 17; SKKanGAS inh: -20; TIM10 inh: 42*; TIM10 conf: 36*

How did C=CCNC(=S)N/N=C/c1ccc(C(F)(F)F)cc1 do in these assays?
tim10-1 inh: 22; NLRP3 yeast inh: 6; tim23-1 inh: 44; SKKanGAS inh: 2; TIM10 inh: 40*; TIM10 conf: 20

What do the screens show for `CN(C)c1ccc(C(=O)N/N=C/c2ccccn2)cc1`?
tim10-1 inh: -30; NLRP3 yeast inh: 2; tim23-1 inh: -9; SKKanGAS inh: -6; TIM10 inh: 6
